# Source: PubChem BioAssay AID2132 (NMMLSC, 2009)
# The source made the active and inactive calls.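 How the source made its calls: active means inhibition above 20%; inactive means the rest.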 Peptide text beside a SMILES is read from it. * marks the point of attachment. Cbz = O=C(OCc1ccccc1)*
# Experiment: inhibition of 26S proteasome fluorogenic peptide cleavage, counter-screen for 26S proteasome disassembly project, biochemical, fluorogenic peptides, secondary (AID 2132)
# Details: yeast 26S proteasome, fluorogenic peptide cleavage rate; with Suc-LLVY-amc; at 100 µM; active compounds read high
row,SMILES,inhibition
1,CC(=O)N1C(=O)C(=C2C=C(C)OC(C)=C2)c2ccccc21,45% (active)
2,CC(C)C[C@@H](C=O)NC(=O)[C@H](CC(C)C)NC(=O)[C@H](CC(C)C)NC(=O)OCc1ccccc1 (Cbz-Leu-Leu-Leu-aldehyde),97% (active)
